Results reported in ChEMBL document CHEMBL3988442, “University of Dundee, Small-Polar-MMV Screening Library” (2021).
Among all 69,000 compounds or so, about 950 (1.4%) showed an effect of 50% or more. For the sample, strong results were picked, then their nearest neighbours and some compounds at random.

tested on: Mycobacterium tuberculosis; assay: Cornell M. t heat shock assay; assay type: functional, organism-based; set-up: dose or concentration left out as unconfirmed; further: in the data most compounds retested in dose-response had high values

Structure (SMILES) | Percent Effect
Cc1ccc(N2CCCC(c3[nH]ncc3Cc3ccccc3)C2)nn1 (stereo not drawn) | 8.561%
Cn1cc(NC(=O)CCc2ccsc2)ccc1=O | 27.26%
CCC1=N[C@@]2(CC[C@@H]3CN(Cc4ccc(Cl)cc4)C[C@@H]32)C(=O)N1.O=C(O)C(F)(F)F | 4.216%
Cc1nc2c(C)cccc2cc1C(=O)N1CCC2(CC1)NCCNC2=O | -15.56%
Cc1nc(N2CCCC2)nc2c1CCN(Cc1ccco1)CC2.O=C(O)C(F)(F)F | 66.31%
COCC(=O)NCc1nn(CCN2CCCC2)c(=O)c2ccccc12 | -7.005%
CN(Cc1cccnc1)C1CC2(CCN(Cc3cccnc3)CC2)C1.O=C(O)C(F)(F)F.O=C(O)C(F)(F)F.O=C(O)C(F)(F)F | -1.954%
c1[nH]c(CC2CCCC2)nc1CN1CCCC2(CCOC2)C1 (stereo not drawn) | -0.6443%
CCc1cc(N(C)Cc2cc[nH]n2)n2nc(C)c(C)c2n1 | 19.05%
COc1cc2cc(C)c(SCCN3CCCC3)nc2cc1OC.Cl | 5.186%
Cc1cc(=O)[nH]c(-n2nc(C)c(CCC(=O)Nc3nc(C)cs3)c2C)n1 | 95.61%
Cc1ccc2c(c1)C1(CCNCC1)CC2OCC1CC1 (stereo not drawn) | 13.82%
COc1ccc2c(c1)CN(C)C(=O)CCN2CC(O)C(C)(C)C (stereo not drawn) | 46.8%
CC(C)Cc1ncc2c(n1)CN(c1nccc(N(C)C)n1)C2 | 7.671%
I.c1cc2c(cc1C1(CNC3=NCCN3)CCCC1)OCCO2 | -5.173%
COc1ccc(CN2CCC3(CC2)CCN(CC(=O)N(C)C)C3=O)cc1.O=C(O)C(F)(F)F | 1.282%
COCC(=O)N1CC[C@@H]2O[C@@H](C)C[C@H]2C1 | -1.773%
O=C(NCc1ccco1)[C@H]1COC[C@H]2CN(Cc3ccccn3)C[C@H]21.O=C(O)C(F)(F)F.O=C(O)C(F)(F)F | -5.073%
Cc1nc2[nH]cnc(NCCN3CCCC3)c-2n1 | 57.49%
CNc1ncc(-c2ccc(NC(=O)[C@@H]3CCCCN3)cc2)cn1 | -9.316%
CO[C@@H]1CCN(Cc2ccoc2)[C@H]1Cc1ccccc1.O=C(O)C(F)(F)F | 14.91%
CC(NC(=O)NCCCN1CCCCCC1)c1nncn1C (stereo not drawn) | 12.17%
c1ccc(-c2nc3c(c(NCCc4c[nH]cn4)n2)CCNC3)cc1 | 103.9%
CCn1ccc(NC(=O)CN2C(=O)CC(C)(C)c3ccccc32)n1 | 2.312%

Structure (SMILES) | Percent Effect
CCc1cc(N(C)Cc2ccnc(C)c2)n2nc(C)c(C)c2n1 | 28.31%
Cc1nc(CN2CCCCC2Cn2cccn2)nc2ccccc12 (stereo not drawn) | 49.4%
OCC1(CC2CCCCO2)CCN(c2cnc3ccccc3n2)CC1 (stereo not drawn) | 103.4%
CN(C)[C@@H]1CCN(C(=O)Cc2cccs2)[C@H]1Cc1cnn(C)c1.O=C(O)C(F)(F)F | 5.582%
c1ccc2c(c1)OCCCC2NCc1nnc2n1CCCCC2 (stereo not drawn) | 7.956%
NC1(c2nc(-c3ccccc3)cc(=O)[nH]2)CCCC1 | -2.897%
CC(c1ccc(F)c(F)c1)N(C)CCS(=O)(=O)CCC(N)=O (stereo not drawn) | 53.46%
Cc1ncsc1CN1CCOC(C)(C(=O)N(C)C)C1 (stereo not drawn) | -16.31%
Cc1noc(C)c1CN1C(=O)[C@H]2CC[C@@H]1CN(C(=O)c1cscn1)C2 | 9.12%
COc1ccc(CNc2c(C)nn(C(C)C)c2C)cc1OC.Cl | 12.96%
COCCNC(=O)Cn1c(-c2ccc(F)cc2)nc(C)c(CCO)c1=O | 29.85%
O=C1C(CS(=O)(=O)Nc2ccccc2)=NC(=O)n2cccc21 | -27.85%
Cl.NC(CC1CCCCC1)c1ccccc1 (stereo not drawn) | 1.9%
CCn1c(Cn2cncn2)nnc1C1CCN(C[C@H]2[C@@H]3CNC[C@@H]32)CC1 | -28.34%
Cc1nc(C2CCCN2Cc2cc(Cl)c3c(c2)OCCCO3)no1 (stereo not drawn) | 45.55%
COCCNC(=O)Cn1c(-c2ccc(Cl)cc2)nc(C)c(CCO)c1=O | 50.09%
CC(C)(C)n1nc(C(=O)NC2CCN(CC(N)=O)CC2)cc1C1CC1 | 19.52%
Cc1cn2c(n1)C(CNCC1=Cc3ccccc3OC1)CCC2 (stereo not drawn) | 28.86%
CCCC(=O)N(CCCN1CCOCC1)c1nc2c(Cl)cccc2s1.Cl | 25.9%
CCN(Cc1ccc2cccc(O)c2n1)CC1CCCO1 (stereo not drawn) | 84.2%
Cn1cc(N2C(=O)CC[C@@H]3[C@H]2CCN3CCc2ccccc2)cn1.O=C(O)C(F)(F)F.O=C(O)C(F)(F)F | -25.96%
COCC(=O)N1CC[C@H]2O[C@@H](C)C[C@H]2C1 | 64.99%
Cc1nc(CN2CCCC2Cn2cccn2)nc2ccccc12 (stereo not drawn) | 33.45%
O=C(O)C(F)(F)F.O=S(=O)(C1CC1)N1C[C@@H]2COC[C@]2(COc2ccccn2)C1 | -12.78%
